The record followed here is PubChem BioAssay AID1063 (University of Pittsburgh Molecular Library Screening Center, 2008).

Screen size: about 200,000 compounds; about 18,000 (9%) were called active. This is one part of a sample in which actives are shown more often than they occur. Unmarked numbers belong to inactive results. Rule as the data show it: active = inhibition above about 50%; inactive = the rest.

The nature of this assay: antileishmanial activity against promastigotes – primary screen (AID 1063).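 Also: promastigotes grown with compound for 44 hours at 28 °C.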 The following applies: Leishmania major promastigotes, resazurin fluorescence viability; at 10 µM; active compounds read high.
Consider `Oc1ccc(/C=N/Nc2ccc(C(F)(F)F)cn2)cc1O`, for which the inhibition is 95.4% (active). For `N#Cc1ccc(-c2ccc(F)cc2)nc1Sc1ccccc1`, the inhibition was -13%.

With `COCCCNC(=S)NC(=O)c1ccc([N+](=O)[O-])cc1`, the inhibition was -8.2%. `CCC(=O)NC(=S)Nc1ccc(NC(=O)c2ccco2)c(Cl)c1`: the inhibition is -3.46%.

As to `O=C(Nc1ccc(N2CCOCC2)cc1)c1ccc(-c2ccccc2[N+](=O)[O-])o1`, the inhibition was 7.53%. To `Cc1ccnc2nc(C(=O)Nc3nnc(-c4ccccc4)o3)nn12` belongs -14.4%; to `CC(C)c1ccc(N2CCN(C(=O)c3ccccc3NC(=O)/C=C(\C(=O)O)c3ccccc3)CC2)cc1`, 100% (active). Take `Cc1cccc(C)c1NC(=O)c1ccc(CN2CCc3ccccc3C2)cc1`: the inhibition is 73.9% (active).

In the case of `Cc1ccc(C(=O)NN(CCC#N)C2=NS(=O)(=O)c3ccccc32)cc1`, the inhibition was -9.19%.

Consider `COc1ccc2nc(Nc3nc(-c4ccncc4)cs3)sc2c1`, for which the inhibition is 7.68%.

As for `CC(C)(C)n1ncc2c(=O)n(Cc3ccc(Cl)cc3)cnc21`, the inhibition is 0.21%. For `S=c1[nH]ccn1-c1ccc(Cl)cc1`, the inhibition was -8.82%. On to `CC(=O)c1cccc(NC(=O)Nc2ccc(C)cc2)c1`, for which the inhibition is -3.66%. For the molecule `CCc1cc2cc(OC)ccc2nc1SCC(=O)Nc1cc(OC)c(OC)cc1C(=O)O`, the inhibition is -7.93%. Consider `Cc1nn(CC(=O)Nc2nc3ccccc3s2)c(C)c1[N+](=O)[O-]`, for which the inhibition is 50.5% (active). Consider `Cc1ccsc1C(=O)OCC(=O)c1cc(C)n(CC2CCCO2)c1C` (centres undefined), for which the inhibition was -1.1%. As to `Cc1ccc(NC(=O)Nc2cccc(C(F)(F)F)c2)nc1`, the inhibition was 11%. Regarding `O=C(CCNC(=O)Cn1ccc2ccccc2c1=O)NCCC1=CCCCC1`, the inhibition was -3.42%. Take `O=C(O)CC1S/C(=N\N=C/c2ccccc2O)N(c2ccc(O)cc2)C1=O` (centres undefined): the inhibition was -7.61%. `Cc1ccc(C2=NN(C(=O)COc3ncnc4ccccc34)C(c3ccco3)C2)cc1` (centres undefined): the inhibition was -5.8%. The result for `O=C(CN1C(=O)CC(c2ccccc2)S(=O)(=O)c2ccccc21)NC1CCCC1` (centres undefined) reads 5.62%; that for `O=C(c1ccc2c(c1)OCO2)N1CCOCC1`, -6.99%; that for `O=C(O)CCN(Cc1ccccc1)S(=O)(=O)c1c(Cl)cccc1Cl`, -2.19%. As for `COc1ccc(C(C[N+](=O)[O-])n2nc(C)cc2C)cc1` (centres undefined), the inhibition is 100% (active). In the case of `CN1CCN(c2ccc(NC(=O)c3ccc4c(c3)OCCO4)cc2Cl)CC1`, the inhibition was 5.5%. In the case of `CCCn1c(=S)[nH]c2ccc(C(F)(F)F)cc21`, the inhibition is -2.71%. For the molecule `CCCNC(=S)N1CCCC(c2nc3ccccc3[nH]2)C1` (centres undefined), the inhibition is 7.49%. As for `O=C1c2ccccc2C2=Nc3ccccc3SC(c3ccccc3F)C12` (centres undefined), the inhibition was 98.3% (active).

With `Cc1nn(-c2ccccc2)c(Cl)c1C(=O)Nc1ccccc1`, the inhibition was 1.56%.

On to `CCCCOC(=O)c1ccc(N2C(=O)CC(N3CCN(C/C=C/c4ccccc4)CC3)C2=O)cc1` (centres undefined), for which the inhibition was -5.72%. To `COCCNc1cc(NCCOC)c([N+](=O)[O-])cc1[N+](=O)[O-]` belongs 32.9%; to `O=C1OC(/C=C/c2ccccc2)=NC/1=C/c1ccco1`, -4.68%. For the molecule `COc1cc(/C=N/O)ccc1OCc1ccc([N+](=O)[O-])cc1`, the inhibition was 51.5% (active). On to `Cc1ccc(C(=O)N/C(=C/c2ccco2)C(=O)NCCc2c[nH]c3ccccc23)cc1C`, for which the inhibition is 32.8%. As for `CCN(C(=O)COC(=O)/C=C/c1nc2ccccc2s1)C1CCS(=O)(=O)C1` (centres undefined), the inhibition was -2.12%.

`CCCCCOC(=O)C1=C(C)Nc2nnnn2C1c1ccc(OC)c(OC)c1OC` (centres undefined): the inhibition was 92.7% (active).

On to `Cc1cccc(C(=O)NCC(=O)OCC(=O)N2CC3(C)CC2CC(C)(C)C3)c1` (centres undefined), for which the inhibition is 43.9%. The result for `O=C1CSC(c2cccc(F)c2)N1c1ccccc1F` (centres undefined) reads 1.64%; that for `Cn1c(=O)n(C)c2cc(S(=O)(=O)N3CCCc4ccccc43)ccc21`, 47.6%; that for `NC1=NC2(CCCCC2)N(c2ccc(F)cc2F)C(N)=N1`, -5.15%. The result for `CCOc1ccc(C(C)C)cc1S(=O)(=O)n1nc(C)cc1C` reads 0.47%; that for `CC1CCCN(CCOCCOc2ccccc2-c2ccccc2)C1` (centres undefined), 98.6% (active). As to `COC(=O)CN1C(=S)N(c2ccccc2)C(=O)C1CC(=O)Nc1ccc(Cl)cc1` (centres undefined), the inhibition is 50.4% (active). `CC(C)(C)NCCCOc1ccc(Cl)cc1C(C)(C)C`: the inhibition is 100% (active).

Consider `COc1cccc2c1OCC(CN1CCN(C3CCCCC3)C(CCO)C1)=C2` (centres undefined), for which the inhibition is 11.6%. For `CC(C)(C)CN1CCNC(=O)C1CC(=O)NC1Cc2ccccc2C1` (centres undefined), the inhibition is -0.33%. As to `COc1cccc2cc(C(C)N(CCCN3CCOCC3)C(=O)Nc3ccc(Cl)cc3)oc12` (centres undefined), the inhibition is 48.2%. To `CCO[C@H]1OC(C(=O)NCc2ccccc2)=C[C@@H](c2coc3ccccc3c2=O)[C@@H]1CCCO` belongs 8.75%. Consider `COc1cc2c(cc1OC)C(C(C)C)=NC(C)(C)C2`, for which the inhibition is -1.29%. Take `COc1cc(C(=O)N[C@@H](C)C(=O)NCc2ccco2)cc(OC)c1OC`: the inhibition is -6.03%. Take `Brc1cc(/C=N/n2cnnc2)oc1Br`: the inhibition is -0.54%.

As for `O=C1CCC(CCC(=O)N2CCCC(C(=O)c3ccc(Cl)cc3)C2)=NN1` (centres undefined), the inhibition was -5.05%.

With `CCN(CCCCOC(=O)c1ccc(OC)c(OC)c1)C(C)Cc1ccc(OC)cc1` (centres undefined), the inhibition was 100% (active). With `Cc1ccc(-n2c(C)cc(/C=C(\C#N)C(=O)NCC3CCCO3)c2C)cc1` (centres undefined), the inhibition is -2.28%. On to `COc1cc(NC(=S)NCc2ccc(S(N)(=O)=O)cc2)cc(OC)c1`, for which the inhibition was 11.8%. The result for `CCN1CCN(C(c2cccnc2)c2cc(Cl)c3cccnc3c2O)CC1` (centres undefined) reads 52.4% (active); that for `CCOc1ccc(C(CC(=O)O)NC(=O)C23CC4CC(CC(C4)C2)C3)cc1OC` (centres undefined), 3.74%; that for `O=C(CNCc1ccco1)Nc1cc(S(=O)(=O)N2CCOCC2)ccc1N1CCCC1`, -1.86%. With `COc1cccc(NC(=O)C(C)Oc2ccccc2)c1` (centres undefined), the inhibition was -5.27%. For `CC(CC(=O)O)CC(=O)NNC(=O)c1cccc(Br)c1` (centres undefined), the inhibition is -4.63%. As for `Cc1c(Cl)c([N+](=O)[O-])nn1CC(=O)NCC1CCCO1` (centres undefined), the inhibition was -3.45%. `Cc1ccc(-c2nc(C#N)c(NCCCn3ccnc3)o2)cc1`: the inhibition was 2.16%. Consider `CCOn1c(=O)c(=O)n(O)c2ccccc21`, for which the inhibition was -2.81%. As for `CCOc1ccc(S(=O)(=O)Nc2ccncc2)c(C)c1C`, the inhibition was -6%.
